Screens (PubChem)
This is a sample that favours compounds with a hit; in the whole collection about 2.8% have one here.
DRD3 antagonist = qHTS of D3 Dopamine Receptor Antagonist: qHTS | D(3) dopamine receptor (Homo sapiens), P35462 | D3R cells, DiscoveRx beta-arrestin luminescence, antagonist mode; hits give low values | max response, negative = inhibition, % | actives 2.5% (n = 360,000) | AID 652054, 2013; in the data active = max response below about -50%; inconclusive = no clear call, values can overlap the other calls
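Cells plated overnight at 1500 cells/well, then exposed to library compounds with dopamine controls for 90 minutes at 37 degrees C. DiscoveRx reagent added for 30–60 minutes at room temperature; luminescence read, quantitative HTS format.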
D3 ag = qHTS of D3 Dopamine Receptor Agonist: qHTS | D3R DiscoveRx beta-arrestin cells, luminescence, 90 min | actives 0.58% (n = 410,000) | D(3) dopamine receptor (Homo sapiens), P35462 | max activation, % | AID 652048, 2013; in the data active = max activation above about 30%
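Cells at 1500/well, incubated overnight, then treated with pinned compounds (dopamine as control) for 90 min at 37 degrees C. DiscoveRx reagent added for 30 - 60 minutes at room temperature; luminescence read.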
Giardia kill = Small Molecules that selectively kill Giardia lamblia: qHTS; actives 0.15% (n = 340,000); Giardia lamblia trophozoite viability; activity change, % at 7.66 µM, hits read low; in the data active = activity change below about -80%; inconclusive = between about -30% and that limit;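 also: parasites exposed to compound for two days anaerobically before the ATP read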
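Anaerobic 48 hrs incubation at 37 deg C of 100 trophozoites/well with test compounds; ATPLite 1-Step luminescence, 15-30 min RT, reports cellular ATP as viability.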
B2AR arrestin = qHTS assay of beta-arrestin-biased ligands of beta2-adrenergic receptor | Beta-2 adrenergic receptor (Homo sapiens), P07550 | actives 0.02% (n = 330,000) | Potency, µM (series often up to 46.1 µM), usual class: activators | beta-arrestin recruitment to beta2AR, cell-based reporter; active = well fitted activation curve with a large enough effect; inconclusive = small, poorly fitted or top-dose-only effect; also: nearly all actives have a fitted effect of over 65% in size
Target sequence (P07550 whole entry, looked up): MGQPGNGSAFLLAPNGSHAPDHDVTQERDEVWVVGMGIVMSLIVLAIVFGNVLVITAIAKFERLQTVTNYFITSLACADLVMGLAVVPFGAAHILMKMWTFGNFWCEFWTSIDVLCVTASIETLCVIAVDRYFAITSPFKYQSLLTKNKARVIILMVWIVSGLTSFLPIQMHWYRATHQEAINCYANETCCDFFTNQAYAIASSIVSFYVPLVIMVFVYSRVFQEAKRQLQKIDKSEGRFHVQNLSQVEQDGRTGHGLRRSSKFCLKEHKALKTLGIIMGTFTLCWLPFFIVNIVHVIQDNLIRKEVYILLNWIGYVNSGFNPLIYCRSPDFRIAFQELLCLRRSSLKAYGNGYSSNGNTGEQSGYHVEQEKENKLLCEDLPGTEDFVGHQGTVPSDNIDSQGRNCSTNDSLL
Large screens that a line does not name were inactive; ! = not confirmed by another sample.

CC(=O)CCc1ccc(OCC(O)CNCCOc2ccc(C)cc2)cc1 (stereo unspecified)	D3 ag 51
CC(NC(=O)C1CCN(CCOc2ccc(Cl)cc2)CC1)c1cccc2ccccc12 (stereo unspecified)	DRD3 antagonist -53 (no result: Giardia kill, B2AR arrestin)
CC(C)(C)c1cc(CN2CCN(CCO)CC2)cc(C(C)(C)C)c1O	DRD3 antagonist -82
CC(C(O)c1ccc(O)cc1)N1CCC(Cc2ccccc2)CC1 (stereo unspecified)	DRD3 antagonist -88!
CC(=O)Nc1ccc(-c2nnc(SCC(=O)c3ccc([N+](=O)[O-])cc3)o2)cc1	none (no result: DRD3 antagonist, Giardia kill, B2AR arrestin)
CCOC(=O)C1CCN(C(=O)CSc2cc(=O)n(CC)c3ccccc23)CC1	DRD3 antagonist -78.9
CC(C)(C)[C@H](NC(=O)c1ccc(N)c(Cl)c1)C(=O)N1CCC[C@H]1C(=O)N[C@H](C#N)Cc1nn[nH]n1	none (no result: DRD3 antagonist, D3 ag, Giardia kill)
COc1ccccc1N1CCN(C2CCN(S(=O)(=O)c3ccc(C)cc3)CC2)CC1	DRD3 antagonist -70
CC(C)OCCCN1C(=O)c2[nH]nc(-c3ccccc3O)c2C1c1cccc(OCc2ccccc2)c1 (stereo unspecified)	D3 ag 30 (no result: DRD3 antagonist, Giardia kill, B2AR arrestin)
Cc1ccc(C(=O)Nc2ccc3ncccc3c2)cc1	Giardia kill -84.8
O=C1CC(=C(c2ccccc2)c2ccccc2)C(=O)N1CCCN1CCN(c2cccc(Cl)c2)CC1	DRD3 antagonist inconclusive
OC(COc1ccc(Cl)cc1)CN1CCN(c2ccccn2)CC1 (stereo unspecified)	none (no result: B2AR arrestin)
CC(C)C[C@H]1CN([C@@H](Cc2ccccc2)CN2CCC[C@@H]2CN2C(=O)C(=O)NC[C@@H]2Cc2ccccc2)C(=O)C(=O)N1CCc1ccccc1	DRD3 antagonist -65 (no result: Giardia kill, B2AR arrestin)
O=C(Oc1oc(-c2ccco2)nc1C=Nc1ccccc1)c1ccco1	DRD3 antagonist -50
CCN(CC)CCN1C(=O)c2ccccc2NC1c1ccc(OC)c(COc2ccc(NC(C)=O)cc2)c1 (stereo unspecified)	none (no result: DRD3 antagonist, D3 ag, B2AR arrestin)
CC(=O)N1CCc2cc(C(=O)CN3CCN(c4ccccc4F)CC3)ccc21	DRD3 antagonist -65
CN1CCCCC1CCN1c2ccccc2Sc2ccc(S(C)=O)cc21 (stereo unspecified)	DRD3 antagonist -75
C[C@H]1CCC[C@]2(O[C@H](CCO)C[C@H](O)[C@H]2O)O1	D3 ag 37 (no result: B2AR arrestin)
Fc1ccccc1N1CCN(c2nnc(C(F)(F)F)c3nnn(Cc4ccccc4)c23)CC1	none (no result: DRD3 antagonist, Giardia kill, B2AR arrestin)
CN(C)c1cccc(-c2cc(Nc3ccc(C(C)(C)C)cc3)ncn2)c1	DRD3 antagonist -54.6 (no result: Giardia kill, B2AR arrestin)
CC(=O)OCC(NC(=O)C(COCc1ccccc1)NC(=O)OC(C)(C)C)C1OC(n2cc(C)c(=O)[nH]c2=O)C(OC(C)=O)C1OC(C)=O (stereo unspecified)	none (no result: DRD3 antagonist, D3 ag, B2AR arrestin)
CCOC(=O)c1c(CSc2ccc(CC)cc2)oc2ccc(O)c(CN(C)C)c12	DRD3 antagonist -64
CCOc1ccccc1CNC(=O)C1CCN(C(=O)N2CCOc3ccc(Cl)cc32)CC1	none (no result: DRD3 antagonist, Giardia kill, B2AR arrestin)
COc1cc2c(cc1OC)n(Cc1cccc(C(F)(F)F)c1)c(=O)n1nc(-c3ccccc3)nc21	none (no result: DRD3 antagonist, Giardia kill, B2AR arrestin)
O=C1CC(=C2c3ccccc3-c3ccccc32)C(=O)N1CCCCN1CCN(c2ccccc2)CC1	DRD3 antagonist -55
CC1CCN(CCCCOc2ccccc2Br)CC1	DRD3 antagonist -54.1
Cc1ccc(N2C(=O)CSC2c2cccs2)cc1 (stereo unspecified)	DRD3 antagonist -57
CCC(NC(C)C)C(O)c1ccc(O)c2[nH]c(=O)ccc12 (stereo unspecified)	D3 ag 35, B2AR arrestin 0.18µM
COc1ccc(-n2nc3c(c2NC(=O)C2CC2)CS(=O)C3)cc1 (stereo unspecified)	none
Cc1occc1C(=O)N/N=C/c1sc(N2CCOCC2)nc1-c1ccccc1	DRD3 antagonist -54
CC(C)CCNC(=O)Cn1c(SCc2cccc(F)c2)nc2ccncc21	none (no result: DRD3 antagonist, D3 ag, B2AR arrestin)
CN(C)CCCCOc1ccccc1-c1ccccc1	DRD3 antagonist -77
O=C(NNc1ccc(C(F)(F)F)cc1[N+](=O)[O-])c1ccc(NS(=O)(=O)c2ccc(F)cc2)cc1	DRD3 antagonist -73
CCOC(=O)N1CCC(Nc2c(NCCN3CCN(Cc4ccccc4)CC3)c(=O)c2=O)CC1	none
CC(C)NC(=O)CSc1nnc(C2CC2)n1-c1ccccc1	DRD3 antagonist -51
CCc1ccccc1N1CCN(S(=O)(=O)c2ccc(F)c(C)c2)CC1	none
CC(C)(C)C(=O)O/N=C(\N)c1ccc([N+](=O)[O-])s1	none
O=C(Nc1nc2c(s1)CCCC2)c1cc(-c2ccccc2)nc2ccccc12	DRD3 antagonist -81
O=C(Cn1cc(S(=O)(=O)c2ccccc2)c(=O)c2cc3c(cc21)OCO3)Nc1ccc(Cl)cc1	none (no result: DRD3 antagonist, Giardia kill, B2AR arrestin)
COc1ccc(C(=O)NC2CC2)cc1OC1CCN(Cc2ccccc2)CC1	none
Fc1ccc(-[n+]2nc(Nc3ccccc3)sc2-c2c3ccccc3cc3ccccc23)cc1	DRD3 antagonist -63
O=S(=O)(c1ccc2c(c1)OCCO2)N1CCN(Cc2ccc3c(c2)OCO3)CC1	DRD3 antagonist -50
O=C(NCc1ccccn1)c1ccc(NS(=O)(=O)c2cccc(Cl)c2)cc1	DRD3 antagonist -61
C=C1C(=O)[C@@]23[C@H](O)C[C@@H]4C(C)(C)CC[C@H](O)[C@]4(C)[C@@H]2C[C@H](O)[C@@H]1[C@H]3O	none
COc1ccccc1C(=O)Nc1ccc(C(=O)OCc2cc(=O)n3ccsc3n2)cc1	none (no result: DRD3 antagonist, Giardia kill, B2AR arrestin)
CCOC(=O)c1c(C)oc2ccc(O)c(CN(C)C)c12	none
O=C1C(=O)C(c2ccccc2)C(=O)C1c1ccccc1 (stereo unspecified)	D3 ag 87 (no result: B2AR arrestin)
COc1ccccc1C(NC(=O)C1CCN(CCOc2ccc(Cl)cc2)CC1)c1ccccn1 (stereo unspecified)	DRD3 antagonist -78 (no result: Giardia kill, B2AR arrestin)
C=CCn1c(O)c(C2=c3ccccc3=NC2=O)s/c1=N/c1nccs1	none
CCOc1c2ccc(C(=O)N[C@H](C)C3CCCCC3)cc2nn1CC	DRD3 antagonist -82
CC1(C(=O)NCc2ccccc2)Cc2c(-c3ccccc3)ccnc2O1 (stereo unspecified)	DRD3 antagonist inconclusive (no result: Giardia kill, B2AR arrestin)
O=C(Cc1ccccc1)N(Cc1cccnc1)c1nc2c(F)cc(F)cc2s1	none (no result: DRD3 antagonist, Giardia kill, B2AR arrestin)
O=C(NCc1ccccn1)c1cccc(NS(=O)(=O)c2cccc(Cl)c2)c1	none
Cc1ccc(Cl)cc1NC(=O)C1CCN(c2nnc(C)c3c(C)n(-c4ccccc4)nc23)CC1	none (no result: DRD3 antagonist, Giardia kill, B2AR arrestin)
Cn1c(NCC(O)c2ccccc2)nc2c1c(=O)n(Cc1ccc(Cl)c(Cl)c1)c(=O)n2C (stereo unspecified)	DRD3 antagonist inconclusive, D3 ag 33 (no result: B2AR arrestin)
CCCCC(=O)Nc1sc(C(=O)N(CC)CC)c(C)c1C(=O)OC	none
CC1CCN(C(=O)Cn2c(=O)oc3ccccc32)CC1	none
O=C(NCCNC(=O)c1ccccc1)c1ccccc1	none
O=C(COC(=O)CC1CCCC1)Nc1ccc(Cl)cn1	none
Cc1nc(N2CCC(C)CC2)c2c(C)c(C(=O)Nc3ccc(C)c(F)c3)sc2n1	none
Cc1nc(N2CCC(C)CC2)c2c(C)c(C(=O)Nc3ccccc3C(F)(F)F)sc2n1	D3 ag 31
COc1cccc(NC(=O)Cn2c(=O)c3cccn3c3ccc(F)cc32)c1	none (no result: DRD3 antagonist, Giardia kill, B2AR arrestin)
CC(C)(C)C(=O)Oc1ccc(S(=O)(=O)Nc2ccccc2C(=O)NCC(=O)O)cc1	none (no result: DRD3 antagonist, Giardia kill, B2AR arrestin)
COc1ccc([N+](=O)[O-])cc1C(=O)NC1CCN(Cc2ccccc2)CC1	DRD3 antagonist -100 (no result: B2AR arrestin)
